Cycloheximide cs – affects cycloheximide protein synthesis inhibition readout, counter-screen; max response, %; 300,000 tested, 12% active; cell reporter, cycloheximide protein synthesis inhibition counterscreen; in the data active means max response mostly above about 13%, no sharp cut-off; inactive means mostly below about 14%; further: read at 38.3 µM for the half of the compounds with a filed dose; 0% is about no effect
NS1 inh – influenza NS1 inhibition | Potency, µM (top dose mostly 46.1 µM), for inactives: at the top dose activity, positive = more growth | 270,000 tested, 0.4% active | AID 2326; further: potency means the concentration at half of the fitted maximal effect; actives are rising curves; nearly all actives have a fitted effect of over 50% in size
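In this qHTS, NS1 from influenza A is expressed in budding yeast, where it slows growth. Cells are switched from glucose to 2% galactose medium (pH 6.0, -URA), treated with compound, and growth recovery is read at OD600.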
SARS PLP yeast – inhibitors of SARS-CoV papain-like protease in yeast; S. cerevisiae expressing SARS-CoV PLpro, growth rescue; Potency, µM (doses to about 32.9 µM), without a hit: top-dose activity, positive = growth rescue, most hits filed as activators; 330,000 tested, 0.19% active; AID 485353; further: potency means the concentration at half of the fitted maximal effect; 0% is about no effect; nearly all actives have a fitted effect of over 55% in size
Shiga inhibitor – blocks Shiga toxin action in Vero cells; AID 2315; inhibition, % at 38.7 µM; Vero cells, Shiga toxin protein synthesis inhibition reporter; 290,000 tested, 9.2% active; in the data active means inhibition mostly above about 28%, no sharp cut-off; inactive means mostly below about 43%; further: 0% is about no effect
Numbers without * were called inactive; ? = inconclusive; · = no result shown. An excerpt weighted towards active compounds, which were near 12% of everything screened. Unless noted, the call rests on the fitted dose curve.

SMILES	Cycloheximide cs	NS1 inh	SARS PLP yeast	Shiga inhibitor
COc1ccc(-c2csc3nc[nH]c(=O)c23)cc1	2	·	-2%	18
COc1ccc(C(=O)NC2=NCCS2)cc1S(=O)(=O)N1CCCCC1C (centres undefined)	11	-3%	2%	-7
CCOc1ccc(NC2OC(CO)C(O)C(O)C2O)c([N+](=O)[O-])c1 (centres undefined)	1	·	4%	-1
COCC(=O)Nc1ccc(N(C)C)cc1	13	5%	2%	39
Cc1c(C(=O)O)cccc1-c1ccc(C=O)o1	35*	5%	-5%	54*
Cc1ccc(C)c2c1c1ccccc1n2C	20*	2%	1%	42
CCC(=O)Nc1ccc(-c2csc(NNC(C)=O)n2)cc1	-1	28%	-19%	2
CCSCc1nc2ccccn2c1Br	16	·	4%	-5
N/C(Cc1ccc(Cl)c(Cl)c1)=N\OC(=O)c1cccs1	2	-191%	-41%	-5
COc1cc2sc(C)nc2c2ccccc12	1	-4%	-4%	-2
C/C(=N\NC(=O)c1ccc2c(c1)OCO2)c1ccco1	16	·	-2%	15
COc1ccc(S(=O)(=O)NCc2ccco2)cc1-c1nnc2c3ccccc3c(C)nn12	40*	-4%	2%	43
Cc1c(C(=O)N(C)CCCCN2CCOCC2)oc2c(F)cccc12	15*	1%	-2%	·
CC(C)NC(=S)NC(=O)c1ccc(-c2ccccc2)cc1	11	-13%	3%	26*
COc1ccc(CCNc2c(C)c(C)nc3ncnn23)cc1	-4	0%	-6%	-14
O=C(NCCCN1CCCC1=O)Nc1ccccc1F	19*	-2%	-3%	37*
N#C/C(=C\c1ccc[nH]1)C(=O)Nc1ccccc1[N+](=O)[O-]	22*	3%	-8%	67*
Nc1ccc(C(=O)N/N=C/c2cccc(Oc3ccccc3)c2)cc1	30*	-20%	-1%	33
O=C(Nc1cccc(Cl)c1)c1cnc[nH]1	55*	-5%	-1%	75*
c1ccc2sc(NC3=NCN(CCN4CCOCC4)CN3)nc2c1	2	1%	-1%	13
O=C(NN1CCOCC1)c1ccc(Cl)c(Cl)c1	10	7%	1%	-13
CCCCc1ccc(N2C(=NC(=O)C3CCCO3)SC3CS(=O)(=O)CC32)cc1 (centres undefined)	-2	-13%	?	-12
CCc1ccc(-c2nc(NC(=S)NC(=O)c3cccs3)sc2C)cc1	-1	-1%	-7%	-5
Cc1noc(C)c1CN1C(=O)c2ccccc2C1=O	-4	6%	4%	-6
COC(=O)C(CC(=O)c1ccccc1)CC(=O)c1ccccc1	17*	-3%	-1%	43*
SMILES	Cycloheximide cs	NS1 inh	SARS PLP yeast	Shiga inhibitor
C/C(=N\NC(=O)c1cccc(Cl)c1)c1cccc(NC(=O)c2ccco2)c1	24*	-12%	-7%	91*
CCSc1nnc(SCC(=O)NC2CCCCC2)s1	·	·	-1%	·
CCc1ccc(CNC(=O)c2ccc3nc(C4CCCCC4)oc3c2)nc1	46*	-43%	-10%	33*
O=C(NCc1ccccc1F)C1CCCN1C(=O)Nc1ccc(F)cc1 (centres undefined)	-2	0%	1%	·
CCOC(=O)c1cc2sc(C)cc2n1CC(=O)Nc1cccc(C)c1C	-1	12%	19%	0
Cc1c(C(=O)Nc2ccncc2)sc2nc(-c3ccc(F)cc3)cn12	17*	-43%	-4%	24
Cc1c(Br)ccc(NC(=O)CCN2C(=O)C3C4CCC(C4)C3C2=O)c1C (centres undefined)	19*	-1%	10%	34*
Cc1ccc(OCCNC(=O)/C=C/c2ccccc2)cc1	2	4%	-16%	14
Cc1ccc(NC(=O)c2[nH]cnc2C(=O)NN)cc1	26*	13%	3%	71*
COCC(=O)N1CCCC(C(=O)c2ccc(-c3ccccc3)c(F)c2)C1 (centres undefined)	28*	-45%	-5%	20
Cc1ccc(S(=O)(=O)Oc2cccc(/C=N/Nc3ccc(C(=O)O)cc3)c2)cc1	37*	3%	1%	26*
O=C(CSc1nccc(=O)[nH]1)NC1CCCCCCC1	·	·	2%	·
Cc1cc(C)c2c(N)c(C(=O)Nc3ccc(C)c(C)c3)sc2n1	33*	-8%	-5%	124*
Cc1cc(OCC(=O)N(C)Cc2ccccc2)ccc1Br	34*	-24%	0%	56*
OC(c1nc2ccccc2[nH]1)C(O)c1nc2ccccc2[nH]1 (centres undefined)	21*	10%	5%	·

Screening data: PubChem BioAssay, National Center for Advancing Translational Sciences (NCATS)
